Pf apPOL inh: Pf-apPOL DNA polymerase inhibition. inhibition, % at 10 µM. 210,000 tested, 0.25% active. Recombinant Pf-apPOL, molecular beacon fluorescence, 1.5 h
mHTT CaM bind: inhibitors of human mutant huntingtin-calmodulin interaction. P42858. AlphaScreen His-mHTT/GST-CaM binding, luminescence. inhibition, % at 15 µM. 190,000 tested, 3.6% active;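 also: 0% = both proteins with DMSO and 100% = one protein alone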
Target sequence (P42858 whole entry, looked up, stated change not applied): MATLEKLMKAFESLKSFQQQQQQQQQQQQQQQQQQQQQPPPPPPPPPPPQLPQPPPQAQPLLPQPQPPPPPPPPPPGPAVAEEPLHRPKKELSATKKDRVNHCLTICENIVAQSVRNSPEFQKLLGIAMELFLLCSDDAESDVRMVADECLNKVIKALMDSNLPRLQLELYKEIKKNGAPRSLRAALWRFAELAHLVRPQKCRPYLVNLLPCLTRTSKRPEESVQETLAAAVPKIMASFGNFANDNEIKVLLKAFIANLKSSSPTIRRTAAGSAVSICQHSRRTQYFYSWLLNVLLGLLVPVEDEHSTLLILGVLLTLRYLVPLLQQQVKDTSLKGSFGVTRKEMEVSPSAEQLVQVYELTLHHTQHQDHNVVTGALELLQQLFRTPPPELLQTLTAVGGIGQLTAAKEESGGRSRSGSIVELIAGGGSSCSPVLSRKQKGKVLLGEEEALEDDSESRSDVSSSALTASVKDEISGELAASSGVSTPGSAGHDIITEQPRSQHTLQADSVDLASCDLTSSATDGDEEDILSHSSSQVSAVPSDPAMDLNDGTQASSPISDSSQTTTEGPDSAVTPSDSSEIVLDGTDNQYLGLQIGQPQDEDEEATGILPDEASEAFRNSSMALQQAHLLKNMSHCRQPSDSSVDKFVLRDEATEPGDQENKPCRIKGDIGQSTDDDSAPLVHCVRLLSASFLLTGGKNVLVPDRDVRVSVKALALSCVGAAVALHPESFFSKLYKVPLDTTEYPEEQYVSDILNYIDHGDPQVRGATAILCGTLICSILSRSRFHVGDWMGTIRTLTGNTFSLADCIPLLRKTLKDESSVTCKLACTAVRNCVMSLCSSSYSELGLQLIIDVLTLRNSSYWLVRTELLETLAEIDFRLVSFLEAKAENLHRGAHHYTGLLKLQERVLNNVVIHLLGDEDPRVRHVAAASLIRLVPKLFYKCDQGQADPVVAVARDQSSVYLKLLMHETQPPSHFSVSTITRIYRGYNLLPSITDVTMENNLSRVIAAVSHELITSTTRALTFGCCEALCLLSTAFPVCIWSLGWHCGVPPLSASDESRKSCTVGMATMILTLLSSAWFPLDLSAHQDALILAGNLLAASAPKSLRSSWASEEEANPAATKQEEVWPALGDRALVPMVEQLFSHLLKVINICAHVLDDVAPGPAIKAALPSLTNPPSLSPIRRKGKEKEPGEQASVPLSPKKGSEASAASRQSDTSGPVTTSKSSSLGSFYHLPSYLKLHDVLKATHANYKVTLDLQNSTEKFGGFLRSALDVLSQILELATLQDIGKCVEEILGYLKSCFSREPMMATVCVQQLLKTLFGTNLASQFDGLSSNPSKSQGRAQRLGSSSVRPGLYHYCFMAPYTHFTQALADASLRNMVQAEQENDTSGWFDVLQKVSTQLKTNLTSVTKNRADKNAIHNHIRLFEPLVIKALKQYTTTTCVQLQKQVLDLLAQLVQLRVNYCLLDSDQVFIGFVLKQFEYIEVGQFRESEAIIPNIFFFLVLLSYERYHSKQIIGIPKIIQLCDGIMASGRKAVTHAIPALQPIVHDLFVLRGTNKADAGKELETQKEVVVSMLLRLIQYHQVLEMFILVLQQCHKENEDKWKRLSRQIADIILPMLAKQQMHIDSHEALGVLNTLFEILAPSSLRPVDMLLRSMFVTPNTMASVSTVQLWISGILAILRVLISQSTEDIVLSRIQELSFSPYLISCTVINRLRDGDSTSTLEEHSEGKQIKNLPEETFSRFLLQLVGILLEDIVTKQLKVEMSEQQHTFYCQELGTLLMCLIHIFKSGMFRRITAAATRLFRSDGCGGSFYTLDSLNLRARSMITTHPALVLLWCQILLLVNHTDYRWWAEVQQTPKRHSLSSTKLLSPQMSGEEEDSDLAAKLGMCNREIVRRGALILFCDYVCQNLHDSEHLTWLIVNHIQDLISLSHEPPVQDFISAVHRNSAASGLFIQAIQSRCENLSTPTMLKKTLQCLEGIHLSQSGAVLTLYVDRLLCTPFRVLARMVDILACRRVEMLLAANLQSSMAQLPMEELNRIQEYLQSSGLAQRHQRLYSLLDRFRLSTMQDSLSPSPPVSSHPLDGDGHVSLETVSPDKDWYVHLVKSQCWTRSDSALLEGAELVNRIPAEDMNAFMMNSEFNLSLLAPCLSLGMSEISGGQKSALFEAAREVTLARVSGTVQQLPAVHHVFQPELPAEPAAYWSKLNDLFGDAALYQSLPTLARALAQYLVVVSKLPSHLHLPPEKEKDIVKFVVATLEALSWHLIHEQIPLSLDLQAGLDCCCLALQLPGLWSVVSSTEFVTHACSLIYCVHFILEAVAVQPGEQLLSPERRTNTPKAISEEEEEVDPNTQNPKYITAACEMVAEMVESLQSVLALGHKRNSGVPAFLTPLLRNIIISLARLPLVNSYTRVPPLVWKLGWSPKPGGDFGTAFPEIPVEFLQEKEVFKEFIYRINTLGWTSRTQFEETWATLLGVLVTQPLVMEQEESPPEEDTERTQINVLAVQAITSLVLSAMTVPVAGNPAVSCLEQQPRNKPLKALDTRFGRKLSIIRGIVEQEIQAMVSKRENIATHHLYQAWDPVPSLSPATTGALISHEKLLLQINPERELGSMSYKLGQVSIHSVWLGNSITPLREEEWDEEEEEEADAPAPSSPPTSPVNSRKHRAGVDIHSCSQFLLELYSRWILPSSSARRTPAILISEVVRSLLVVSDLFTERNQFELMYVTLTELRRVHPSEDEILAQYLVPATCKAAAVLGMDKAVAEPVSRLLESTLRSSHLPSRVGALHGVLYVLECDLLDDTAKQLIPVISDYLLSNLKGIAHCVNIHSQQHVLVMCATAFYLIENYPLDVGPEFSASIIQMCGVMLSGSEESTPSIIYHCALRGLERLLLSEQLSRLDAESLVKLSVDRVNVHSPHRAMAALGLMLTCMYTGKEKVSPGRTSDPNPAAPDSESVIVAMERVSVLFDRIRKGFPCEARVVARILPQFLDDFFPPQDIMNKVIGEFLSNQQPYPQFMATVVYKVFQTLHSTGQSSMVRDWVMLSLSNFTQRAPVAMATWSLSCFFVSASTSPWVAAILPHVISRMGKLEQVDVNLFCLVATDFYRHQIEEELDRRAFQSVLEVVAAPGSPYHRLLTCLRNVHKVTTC
Active calls of the source: *; . = not tested or not shown. Rows were chosen to be rich in hits. Some 3.5% of all compounds tested hit in one or more screens of this group. Rule as the data show it: active = inhibition above about 50%; inactive = the rest.

SMILES | Pf apPOL inh | mHTT CaM bind
COc1ccccc1N1CCN(C(=O)COc2ccc(Br)cc2C)CC1 | -4.5 | 23.3
CC(=O)c1cccc(NC(=O)N2CCCC3(C2)Nc2ccccc2NC3=NC(C)(C)C)c1 (stereo not given) | 4.2 | 26.6
OC[C@@H]1[C@@H](c2ccc(Cl)cc2)C(c2cccc(Cl)c2)=NN1c1ccccc1 | -5.1 | 74.1*
CC(=O)N(C)c1ccc(NC(=O)c2ccc(Cn3cc(Br)cn3)cc2)cc1 | -0.9 | 8.0
O=C(c1ccncc1)N1CCN(c2[nH]ncc2-c2ccncc2)CC1 | -1.3 | -0.5
c1csc(-c2cnc3n2CCC3)c1 | . | -0.1
COCCCNC(=O)CN1C(=O)/C(=C/c2ccc(C(F)(F)F)cc2)Sc2ccccc21 | 0.4 | 56.0*
Cn1nc(COc2ccccc2)c2c1CCN(C(=O)Nc1cc(F)ccc1F)C2 | -8.4 | 28.4
CCN(CCCN1C(=O)c2ccccc2C1C(=O)NC1CCCCC1)c1cccc(C)c1 (stereo not given) | -13.0 | 46.0
CCn1c(=N)c(C(=O)NC(C)c2ccccc2)cc2c(=O)n3cccc(C)c3nc21 (stereo not given) | -5.9 | 0.0
CN1CCC2(CC1)N=C(c1ccc(Br)cc1)CC(c1cc(Cl)ccc1O)N2 (stereo not given) | -8.8 | 99.7*
Cc1cc(Cl)ccc1N1CCN(C(=O)c2ccccc2Cl)C(C)C1=O (stereo not given) | -1.7 | -3.0
CC(C)(C)c1nnc(NC(=O)C2CC(=O)N(CCc3c[nH]c4ccc(Cl)cc34)C2)s1 (stereo not given) | 0.1 | 54.8*
CCOc1cccc2cc(C(=O)Nc3nnc(-c4ccno4)o3)oc12 | 78.9* | 14.5
CCC(=O)N1CCc2sc(S(=O)(=O)Nc3ccc(OC)cc3C)cc2C1 | -2.0 | 25.7
CCOC(=O)c1c(-c2ccccc2)oc2c1cc(OC(=O)c1ccccc1OC)c1ccccc12 | 2.2 | -8.4
CC(C)c1ccc(NC(=O)Nc2ccccc2)cc1 | -13.9 | -3.2
C=CCNC(=O)C1CCN(c2cccc(C)c2C)C1=O (stereo not given) | -0.5 | 1.1
O=C(c1ccc(OCC2CCN(C(=O)C3(c4ccccc4)CC3)CC2)cc1)N1CCCCC1 | 0.5 | 10.4
CC(C)C(=O)Nc1ccc(C2(C(=O)N3CCN(c4ccccn4)CC3)CCCCC2)cc1 | 4.1 | 27.7
CCn1ccc2sc(C)c(C(=O)N3CCC(Cc4ccccc4)CC3)c2c1=O | -1.7 | 80.0*
Cc1cccnc1NC(=O)c1cccc(C(=O)Nc2ncccc2C)c1 | -5.0 | 1.6
CCc1ccc(NC(=O)CSc2nc3c(c(=O)n2-c2ccc(Cl)cc2)SCC3)cc1 | 99.4* | 19.0
O=C1S/C(=C\c2ccc(O)cc2)C(=O)N1CNc1ccc(I)cc1 | -5.1 | 25.0
Cc1ccnc(Nc2nc(C)c(C(=O)N3CCCC3)s2)c1 | 24.3 | 0.7
SMILES | Pf apPOL inh | mHTT CaM bind
Cn1ccc2c(-c3ccc(F)cc3)cc3c(c21)C1CCC3O1 (stereo not given) | -7.8 | 23.0
O=C(c1ccsc1)N1CC(c2nc(-c3cccc(Cl)c3)no2)C1 | 0.6 | -4.5
O=C(NCCn1ncc2c(N3CCOCC3)ncnc21)C1CC(=O)N(c2ccccc2)C1 (stereo not given) | 4.4 | -11.4
Cc1ccc(CNC(=O)C2CCCN(c3nc4nc[nH]c(=O)c4s3)C2)o1 (stereo not given) | -0.9 | 36.1
CC1CCN(C(=O)C2c3ccccc3CCN2CC(=O)Nc2ccc(Cl)cc2F)CC1 (stereo not given) | -3.3 | 67.8*
COc1ccc(-c2csc(=Nc3ccc(F)cc3)n2CCO)cc1F | -2.0 | 53.0*
O=c1c(C=NCCCO)c(CSc2ccc(Cl)cc2)[nH]n1-c1nc2ccccc2s1 | 6.5 | 56.0*
CCC(=O)NC(c1ccccc1Cl)c1cc([N+](=O)[O-])c2cccnc2c1O (stereo not given) | -3.2 | 100.0*
CN(Cc1ccccc1F)c1cc2c(c3c1ccn3C)C1CCC2C1 (stereo not given) | -0.2 | 56.4*
CC1(C)CC(=O)C2=C(C1)N(c1ccc(F)cc1)C(N)=C(C#N)C2c1cc(Br)cs1 (stereo not given) | -4.1 | 81.0*
Cc1[nH]c(C(=O)N2CCC(CC(=O)NCCc3c[nH]c4ccccc34)CC2)c(C)c1C | -3.0 | 89.8*
CCc1nc2c(c(=O)n1CC(=O)Nc1ccc(C(C)C)cc1)CN(Cc1ccccc1)CC2 | -5.3 | 9.8
COc1ccc(C)cc1C(=O)C1CC(C(=O)O)C(C)(C)C1C (stereo not given) | 58.7* | 3.6
COc1ccc(OC)c(NC(=O)c2c(NCc3cccnc3)sc3c2CCCC3)c1 | -16.5 | 69.0*
CCCc1nc2cccnc2n1C1CCN(C(=O)CCc2ccc(OC)cc2)C1 (stereo not given) | -5.0 | 11.4
CCN(CC)c1cc(CNC(=O)Nc2ccc(C)cc2C)ccn1 | 0.0 | 7.4
Oc1ccc(-c2csc(-c3ccncc3)n2)c(O)c1 | 2.5 | -3.8
Cc1cc(C)n(-c2ccc(Nc3ccc(NC(=O)Nc4ccccc4)cc3)nn2)n1 | -10.8 | 6.5
Cc1ccc(OCC(O)CN2CCN(c3ccccc3)CC2)c(C)c1 (stereo not given) | 1.9 | 13.8
O=C(Nc1ccc(N2CCCC2)cc1)c1ccccc1F | -4.8 | 88.4*
O=C(Cc1csc(NC(=O)c2ccco2)n1)NCc1cccs1 | 2.6 | -4.4
Cc1ccc(OCc2nc3ccccc3n2C(C)C)cc1 | -1.9 | -17.0
Cc1ccc(Nc2nccc(C3CCCN(C(=O)c4ccco4)C3)n2)cc1 (stereo not given) | -4.6 | 86.8*
COc1cc(OC)c(OC)cc1/C=C1/CCC/C(=C\c2cc(OC)c(OC)cc2OC)C1=O | -0.6 | 64.0*
CCn1c(=N)c(C#N)cc2c(=O)n3ccccc3nc21 | 4.4 | -1.0
SMILES | Pf apPOL inh | mHTT CaM bind
CC(O)Cc1c(C(=O)O)[nH][nH]c1=O (stereo not given) | -6.5 | -0.7
COc1cccc(CC(=O)N2CCC3(CC2)Nc2cc(OC)ccc2-n2cccc23)c1 | -5.7 | 91.7*
COc1ccc(C(C(=O)NC2CCCC2)N2CCC3(CC2)OCCO3)cc1 (stereo not given) | -3.9 | 2.0
COc1ccccc1C1=NOC(C(=O)NC2CCCCC2)C1 (stereo not given) | -2.4 | -11.2
c1csc(-c2cc(CN3CCOCC3)[nH]n2)c1 | -11.4 | 11.8
COc1ccc(CN2C[C@H](Cc3ccccc3)[C@@H](CC(=O)Nc3ccccc3)C2=O)cc1 | -7.1 | 68.2*
Oc1ccc(Nc2nc(-c3ccccc3)cs2)cc1 | -8.1 | 79.1*
O=C(C[C@H]1C(=O)N(c2ccc(Br)cc2)C[C@@H]1Cc1ccccc1)Nc1ccccc1 | -5.1 | 50.8*
Cn1cc(NC(=O)NCc2c(F)cccc2F)c2ccccc21 | -0.5 | 4.7
O=C(NC(Nc1ccc(Cl)cc1)C(=O)c1ccccc1)c1cccs1 (stereo not given) | -3.2 | 81.0*
CCn1c(=O)c(-c2ccc(C(=O)Nc3cc(C)ccc3C)cc2)nc2cccnc21 | -5.4 | -2.7
CCCN1CC=C2C(C#N)=C(N)C(C#N)(C#N)C(c3ccc(-c4ccccc4)cc3)C2C1 (stereo not given) | -6.3 | 63.0*
CCc1ccc(CCNC(=O)O[C@@H]2C[C@H]3C[C@@H]2[C@H]2CCCCN2[C@H]3C)cc1 | -13.9 | 14.3
Cc1nc2cccnc2n1C1CCN(S(=O)(=O)c2cccc3nsnc23)C1 (stereo not given) | -3.2 | 9.4
CC1=NN(c2nc(-c3ccccc3O)cs2)C(=O)C1 | -5.8 | 97.5*

Source: PubChem
